# The entries come from a sample that favours hits as a whole.
# IDE exosite FP – displaces the probe from the exo-site of human IDE. z-score at 20 µM. hit rate 6.3% among 17,000. purified IDE, FL-6b probe fluorescence polarization; active compounds read low;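 active = z-score of -3 or lower, meaning strong loss of probe binding signal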;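 note: His-tagged human IDE residues 42-1019 made in E. coli with 30 nM FL-6b probe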
# Target sequence (P14735 42-1019 limits assumed): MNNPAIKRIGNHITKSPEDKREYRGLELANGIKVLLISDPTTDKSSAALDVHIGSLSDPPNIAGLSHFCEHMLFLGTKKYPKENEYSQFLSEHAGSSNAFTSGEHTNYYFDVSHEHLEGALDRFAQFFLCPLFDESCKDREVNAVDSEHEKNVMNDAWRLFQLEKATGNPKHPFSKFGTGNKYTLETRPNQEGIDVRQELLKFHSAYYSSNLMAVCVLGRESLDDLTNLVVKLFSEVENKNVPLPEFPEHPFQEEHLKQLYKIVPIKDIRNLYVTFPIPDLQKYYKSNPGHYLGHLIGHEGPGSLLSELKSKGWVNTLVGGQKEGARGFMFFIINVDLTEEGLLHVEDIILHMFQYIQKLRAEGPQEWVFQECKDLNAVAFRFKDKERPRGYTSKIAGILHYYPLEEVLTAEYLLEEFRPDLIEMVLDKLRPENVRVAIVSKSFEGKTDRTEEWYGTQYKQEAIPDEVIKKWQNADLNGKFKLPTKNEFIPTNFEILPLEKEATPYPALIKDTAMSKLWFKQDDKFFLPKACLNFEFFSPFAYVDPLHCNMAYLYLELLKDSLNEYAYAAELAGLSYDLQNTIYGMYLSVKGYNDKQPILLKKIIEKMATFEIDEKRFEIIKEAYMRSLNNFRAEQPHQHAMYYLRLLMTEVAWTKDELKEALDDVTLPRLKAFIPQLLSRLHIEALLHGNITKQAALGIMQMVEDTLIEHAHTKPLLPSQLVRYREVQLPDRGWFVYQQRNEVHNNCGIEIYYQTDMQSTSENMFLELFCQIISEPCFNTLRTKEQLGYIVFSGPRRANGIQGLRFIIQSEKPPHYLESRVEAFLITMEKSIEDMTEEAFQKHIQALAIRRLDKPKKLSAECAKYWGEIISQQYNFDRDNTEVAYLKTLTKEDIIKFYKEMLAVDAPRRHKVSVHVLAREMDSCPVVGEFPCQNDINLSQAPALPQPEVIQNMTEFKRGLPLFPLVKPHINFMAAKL
# A number is an active result; . = inactive; ! = not active in a repeat.
SMILES,IDE exosite FP
O=C(c1ccncc1)N1CC(=O)N2[C@H](CO)[C@H](c3ccc(-c4ccccc4)cc3)[C@@H]2C1,.
COc1ccccc1-c1ccc([C@@H]2[C@H]3CN(C(=O)c4cccnc4)CCCCN3[C@H]2CO)cc1,-4.7
COc1cccc(-c2ccc3c(c2)[C@@H]2[C@@H](CCN2S(=O)(=O)c2cn(C)cn2)[C@H](CO)N3)c1,.
CCCNC(=O)N1CC(=O)N2[C@H](C1)[C@H](c1ccc(-c3ccc(F)cc3)cc1)[C@@H]2CO,.
COc1cccc(C#Cc2ccc([C@H]3[C@@H](CO)N4C(=O)CN(C(=O)c5ccncc5)C[C@H]34)cc2)c1,-8.42
Cc1ccccc1-c1ccc([C@@H]2[C@@H](CO)N3CCCCN(S(C)(=O)=O)C[C@H]23)cc1,.
Cc1cccc(S(=O)(=O)N2CCCCN3[C@H](C2)[C@@H](c2ccc(C#C[C@H](C)O)cc2)[C@@H]3CO)c1,.
O=C(CN1CCOCC1)N1CCCCN2[C@H](C1)[C@@H](c1ccc(Br)cc1)[C@@H]2CO,.
O=C(C1CCCCC1)N1CC(=O)N2[C@H](CO)[C@@H](c3ccc(C#Cc4cccc(F)c4)cc3)[C@H]2C1,.
COc1ccccc1NC(=O)N1CCCCN2[C@H](CO)[C@H](c3ccc(-c4cccc(C#N)c4)cc3)[C@@H]2C1,.
CN1C(=O)c2cc(NC(=O)Nc3ccc(Cl)cc3)ccc2OC[C@@H]2O[C@H](CC(=O)NCCN3CCCCC3)CC[C@H]21,.
CCc1cnc(N2[C@H](C#N)[C@H](c3ccc(-c4cccc(F)c4)cc3)[C@@H]2CO)s1,.
C[C@@H]1CN([C@H](C)CO)C(=O)c2cc(NC(=O)Nc3cccc4ccccc34)ccc2O[C@@H](C)CCCCO[C@@H]1CN(C)S(=O)(=O)c1cn(C)cn1,-7.1
CC(C)NC(=O)N1CCCCN2[C@H](C1)[C@H](c1ccc(C#C[C@@H](C)O)cc1)[C@@H]2CO,.
O=C(c1ccncc1)N1CC(=O)N2[C@H](CO)[C@@H](c3ccc(-c4ccccc4)cc3)[C@H]2C1,.
O=C(C1CCC1)N1CC(=O)N2[C@@H](CO)[C@H](c3ccc(C#CCc4ccccc4)cc3)[C@@H]2C1,.
COc1ccccc1-c1cccc(-c2nc(C(=O)NCc3ccncc3)cc3c2[C@@H](CCO)N([S@](=O)C(C)(C)C)C3)c1,.
N#Cc1cccc(-c2ccc(C3[C@@H]4CN(C(=O)Nc5ccccc5)C[C@H]3N4)cc2)c1 (stereo not given in full),.
CC(C)NC(=O)N1CCCCN2[C@H](CO)[C@H](c3ccc(C#Cc4ccccc4F)cc3)[C@@H]2C1,-6.4
CC(=O)NC[C@@H]1[C@@H](c2ccccc2)[C@H](CO)N1C(=O)Cc1cccnc1,.
OC[C@H]1[C@H](c2ccc(-c3ccccc3F)cc2)[C@@H]2CN(Cc3ccncc3)CCCCN12,.
COc1ccc(-c2ccc([C@H]3[C@@H](CO)N4CCCCN(C(=O)NC(C)C)C[C@H]34)cc2)cc1,.
CN1CCCCN2[C@H](C1)[C@@H](c1ccc(/C=C/c3ccccc3)cc1)[C@@H]2CO,.
Cc1ccccc1-c1ccc(C2[C@@H]3CN(C(=O)C4CCOCC4)C[C@H]2N3)cc1 (stereo not given in full),-7.7!
CS(=O)(=O)N1[C@H](C#N)[C@H](c2ccccc2)[C@H]1CO,.
SMILES,IDE exosite FP
COc1ccccc1-c1ccc([C@@H]2[C@@H](CO)N3CCCCN(C(=O)c4ccncc4)C[C@H]23)cc1,.
CC(C)C#Cc1ccc([C@H]2[C@@H](CO)N3CCCCN(C(=O)NC(C)C)C[C@@H]23)cc1,.
Cc1ccc(-c2ccc([C@H]3[C@H](CO)N4C(=O)CN(C(=O)NC(C)C)C[C@@H]34)cc2)cc1,.
O=C(NC1CCCC1)N1CCCCN2[C@H](CO)[C@@H](c3ccc(-c4ccncc4)cc3)[C@H]2C1,.
CCCNC(=O)N1[C@H](CO)[C@@H](c2ccc(C3=CCCC3)cc2)[C@@H]1CN(C)C(C)=O,.
O=C(Nc1ccccc1F)N1CCCCN2[C@@H](CO)[C@@H](c3ccc(/C=C/c4ccccc4)cc3)[C@@H]2C1,.
COc1ccc2c3c([nH]c2c1)[C@H](CO)N(C(=O)CC1CC1)CC31CCN(Cc2ccncc2)CC1,.
CCCNC(=O)N1CC(=O)N2[C@H](CO)[C@@H](c3ccc(C#Cc4ccc(F)cc4)cc3)[C@H]2C1,.
Cc1ccccc1-c1ccc([C@H]2[C@H](CO)N3CCCCN(S(=O)(=O)Cc4ccccc4)C[C@@H]23)cc1,.
COc1ccccc1-c1ccc([C@H]2[C@@H](CO)N3CCCCN(C(=O)NC4CCCC4)C[C@@H]23)cc1,-9.3
CC(=O)N1CC(=O)N2[C@H](CO)[C@H](c3ccc(-c4ccc(C)cc4)cc3)[C@@H]2C1,.
C[C@H]1CN([C@@H](C)CO)C(=O)c2cccc(NC(=O)c3ccncc3)c2O[C@@H]1CN(C)Cc1ccc2c(c1)OCO2,.
O=C1CN(S(=O)(=O)c2ccccc2)C[C@@H]2[C@H](c3ccc(C#Cc4ccccc4)cc3)[C@H](CO)N12,-5.2
O=C(CC1CC1)N1CC(=O)N2[C@H](C1)[C@H](c1ccc(-c3cccnc3)cc1)[C@@H]2CO,.
O=C(NCCN1CCCC1)c1cc2c(c(-c3cccc(C4=CCCC4)c3)n1)[C@@H](CCO)N(CC1CC1)C2,.
COc1ccc(NC(=O)N2CCCCN3[C@H](C2)[C@H](c2ccc(-c4ccccc4C)cc2)[C@@H]3CO)cc1,.
CN1C(=O)c2cc(NS(C)(=O)=O)ccc2OC[C@H]2O[C@@H](CC(=O)NCc3ccccc3)CC[C@@H]21,.
CCCC#Cc1ccc([C@@H]2[C@@H](CO)N3C(=O)CN(C(=O)c4cccc(F)c4)C[C@@H]23)cc1,.
CCCNC(=O)N1CC(=O)N2[C@H](CO)[C@@H](c3ccc(C#Cc4ccccc4)cc3)[C@@H]2C1,-6.9
CN1c2ccc(-c3ccc(F)cc3)cc2[C@H]2[C@H](CCN2C(=O)Cc2cccnc2)[C@@H]1CO,.
COc1ccccc1-c1ccc([C@@H]2[C@@H](CO)N(C(=O)C3CC3)[C@H]2C#N)cc1,-7.82
CN1C(=O)c2cc(NC(=O)Nc3ccccc3Cl)ccc2OC[C@@H]2O[C@H](CC(=O)NCCCN3CCOCC3)CC[C@@H]21,-4.65
COc1ccc2c3c(n(C)c2c1)[C@H](CO)N(C(=O)CN(C)C)CC31CCN(S(C)(=O)=O)CC1,.
CN1C(=O)c2cc(NC(=O)Cc3cccs3)ccc2OC[C@@H]2O[C@H](CC(=O)NCCCN3CCOCC3)CC[C@H]21,.
O=C(Nc1ccccc1F)N1CC(=O)N2[C@H](CO)[C@H](c3ccc(C#Cc4ccc(F)cc4)cc3)[C@@H]2C1,.
SMILES,IDE exosite FP
CC(=O)NC[C@H]1[C@@H](c2ccc(-c3cccnc3)cc2)[C@@H](CO)N1C(=O)CC1CC1,.
Cc1cccc(-c2ccc([C@H]3[C@H]4CN(S(=O)(=O)c5ccccc5C)CCCCN4[C@H]3CO)cc2)c1,.
O=C(Nc1cccc(F)c1)N1CC(=O)N2[C@@H](CO)[C@H](c3ccc(C#Cc4cccnc4)cc3)[C@@H]2C1,.
C[C@H](CO)N1C[C@H](C)[C@@H](CN(C)Cc2ccc(C(=O)Nc3ccccc3N)cc2)Oc2ccc(NC(=O)Cn3cnnn3)cc2C1=O,.
NCC[C@@H]1CC[C@@H](NC(=O)NC2CCCCC2)[C@@H](CO)O1,.
CN(C)CC#Cc1ccc([C@@H]2[C@H](CO)N3CCCCN(S(=O)(=O)c4ccccc4F)C[C@@H]23)cc1,.
CN(C)CC(=O)N1CCCCN2[C@@H](CO)[C@H](c3ccc(/C=C/c4ccccc4)cc3)[C@@H]2C1,-6.5
N#C[C@H]1[C@H](c2ccc(C#Cc3ccc(F)cc3)cc2)[C@H](CO)N1C(=O)C1CC1,.
Cc1cccc(-c2ccc([C@@H]3[C@H](CO)N4CCCCN(C(=O)NC(C)C)C[C@@H]34)cc2)c1,-11.1
CN(C)CC(=O)N1[C@H](C#N)[C@@H](c2ccccc2-c2cccc(C(=O)N(C)C)c2)[C@H]1CO,.
O=C(C1CC1)N1CC(=O)N2[C@H](C1)[C@@H](c1ccc(-c3ccccc3F)cc1)[C@@H]2CO,-8.1

# Screening results (PubChem BioAssay)
